Out of some 370,000 compounds screened, about 6,800 (1.8%) were called active.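 The calls were made as follows: active = activation above a cutoff set at the mean of all screened compounds plus 3 SD (cut at about 10% in these data); inactive = the rest.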 The entries come from a sample that favours actives as a whole.

This assay has as its system Nuclear hormone receptor DAF-12 (Heterodera glycines), GAL4 fusion. Description: hgDAF-12 GAL4 fusion reporter activation – cell-based, luminescence, HEK293, UAS-luciferase, primary screen (AID 687014).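 Also: 0% = DMSO wells and 100% = sodium butyrate wells.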 The settings on record: HEK293 GAL4-hgDAF12 UAS-luciferase reporter, agonist luminescence; at 6.8 µM; stronger effect = higher value; normalized to butyrate control.
Turning to `CC(/C=N/NC(=O)c1cc(-c2ccc3ccccc3c2)n[nH]1)=C\c1ccco1`, the activation was 20.6% (active).
With `Cc1cc(Cl)ccc1-c1nc(NCCN(C)C)nc2ccsc12` the figure was 1.09% (inactive).
The same measure for `CC[C@H](NC(=O)[C@H](Cc1ccccc1)NC(=O)[C@H]1O[C@@H](n2cnc3c(=O)[nH]c(N)nc32)[C@H](O)[C@@H]1O)c1ccccc1`: -0.43% (inactive); for `CCOC(=O)[C@@]12CCC3=C1N(CCC3)C(=O)[C@H](CC(=O)N1CCN(C(=O)c3ccco3)CC1)C2`: -0.79% (inactive).
For the molecule `CCC(=O)c1c(CC)c2n3c1=CC[C@H]3CC(Br)C=2` (stereo partly specified), the activation is -0.81% (inactive).
The same measure for `CC(OC(=O)CNC(=O)c1ccco1)C(=O)Nc1ccc(Cl)cn1` (stereo unspecified): 1.56% (inactive).
For the molecule `O=C(Nc1cccc(-n2cnnn2)c1)c1cccnc1`, the activation is 0.26% (inactive).
Consider `Brc1ccc(-c2nnc(-c3ccccc3)o2)o1`, for which the activation is 11.2% (active).
The same measure for `CC(C)C(=O)Nc1cccc(C(=O)Nc2ccc3c(c2)OCO3)c1`: 14.9% (active).
The same measure for `CCCCCCc1cc2cc(-c3nnc(-c4cccc(OC)c4)o3)c(=O)oc2cc1O`: 4.05% (inactive).
In the case of `Cn1c(CNc2nc(-c3ccccc3)cs2)nnc1SCC(=O)c1ccccc1`, the activation was -0.81% (inactive).
The same measure for `COc1ccc(/C=N/Nc2ccccc2C(=O)O)cc1`: 12.8% (active); for `Cc1ccnc(NC(=O)CNC(=O)c2ccccc2)c1`: 2.39% (inactive); for `O=C(NC(CC(=O)N1CCN(c2ccccc2)CC1)c1ccccc1)c1ccccc1Cl` (stereo unspecified): -0.02% (inactive).
The same measure for `Cc1ccc(S(=O)(=O)NCc2cn3ccsc3n2)c(C)c1`: -0.36% (inactive); for `O=C(CCS(=O)(=O)Cc1ccccc1F)NCCCN1CCCCC1`: 0.82% (inactive); for `C=CCN1C(=O)N(Cc2ccccc2)c2ccccc2S1(=O)=O`: -2.37% (inactive).
On to `CCSc1nsc(NC(=O)Nc2cccc(C(C)=O)c2)n1`, for which the activation was 8.65% (inactive).
With `COC(=O)c1ccc(-c2noc(CN(Cc3ccccn3)CC3CCCO3)n2)cc1` (stereo unspecified), the activation was 1.07% (inactive).
Turning to `Cc1nc2ccc(S(=O)(=O)N(C)CC(=O)NC(C)c3ccccc3)cc2s1` (stereo unspecified), the activation is -1.17% (inactive).
As to `O=C(N/N=C\c1ccc(Br)cc1)c1ccc(Cn2cccn2)o1`, the activation was 10.5% (active).
The same measure for `Clc1cccc2c1C1CC2CCN1Cc1ccccc1` (stereo unspecified): 0.38% (inactive); for `CN1C(=O)C2CC(O)C(SC3CC4C(=O)N(C)C(=O)C4CC3O)CC2C1=O` (stereo unspecified): -0.94% (inactive); for `CS(=O)(=O)N1CCC(C(=O)N2CCN(c3ccccc3)CC2)CC1`: -2.01% (inactive).
The same measure for `CC(Sc1nnc(Cc2ccc([N+](=O)[O-])cc2)o1)C(N)=O` (stereo unspecified): -0.65% (inactive); for `C=CC[C@]12C[C@@]3(O[C@H](c4ccc(C(F)(F)F)cc4)N=C3C[C@H](c3ccc(OC)cc3)[C@H]1C)N(C1CCN(Cc3ccccc3)CC1)C2=O`: 0.9% (inactive); for `Cc1cc(-c2ccccc2)n2nc(C)c(-c3ccccc3)c2n1`: 0.2% (inactive).
With `CC(=NCC1CCCO1)c1c(O)[nH]c(=O)[nH]c1=O` (stereo unspecified) the figure was -2.34% (inactive); with `O=C(Nc1ccccc1)Nc1nc2ccccc2s1`, 26.4% (active); with `O=C(Nc1ccccc1F)c1ccc2c(c1)OCO2`, 11.2% (active).
Turning to `O=C(COC(=O)c1ccco1)Nc1ccc(Cl)cn1`, the activation is 0.37% (inactive).
The same measure for `C=C(C)C#CC(Cc1ccccc1)N(CC1CC1)/C(N)=N/C(=O)OCc1ccccc1` (stereo unspecified): 1.8% (inactive); for `CCOc1ccc2nc(C(=O)N3CCCC(C)C3)sc2c1` (stereo unspecified): 17.9% (active); for `CCCCCCN1CCS(=O)(=O)N(Cc2ccc(C(F)(F)F)cc2)C(C(=O)OC)C1` (stereo unspecified): 1.39% (inactive).
With `Cc1ccc(-n2c(SCC(=O)Nc3ccc(S(=O)(=O)Nc4nccs4)cc3)nnc2-c2ccccn2)cc1` the figure was -1.35% (inactive); with `COC(=O)N/N=C/c1cn(CCCOc2ccc(C)cc2)c2ccccc12`, 15% (active).
With `O=C(NCCCN1CCN(c2ccccc2F)CC1)C1CCC(=O)N1C1CCCCC1` (stereo unspecified) the figure was 0.6% (inactive); with `Cc1ccc(NC(=O)CNCc2ccccn2)cc1S(=O)(=O)N(C)C`, 3.01% (inactive); with `O=C(NC1CC1)c1ccc(-c2ccccc2)cc1`, 9.69% (inactive).
As to `CS(=O)(=O)N1CCN(c2cccc(Cl)n2)CC1`, the activation was -0.95% (inactive).
For the molecule `CCOCCCNC(=O)c1cc2c(=O)n3ccccc3nc2s1`, the activation was 3.33% (inactive).
With `O=C1NC[C@H](CCCCN2C[C@H](Cc3ccc(O)cc3)N(CCc3ccccc3)C(=O)C2=O)N(CCc2ccccc2)C1=O` the figure was -1.46% (inactive).
With `CCN(CC)S(=O)(=O)c1ccc(NC(=O)CN(c2cccc(F)c2)S(C)(=O)=O)cc1` the figure was -0.33% (inactive).
With `C/C(=N\NC(=O)C(N)=O)c1ccc2c(c1)OCCO2` the figure was 4.44% (inactive); with `CCc1c(C)c2c(C)[nH]nc2oc1=O`, -1.18% (inactive).
On to `COc1ccc(-n2c(SCC(=O)Nc3ccc(C)c(Cl)c3)nc3ccccc3c2=O)cc1`, for which the activation is -4.03% (inactive).
With `CC(=O)C1=C(C)N(Cc2ccccc2)C(=S)NC1c1cccc(Br)c1` (stereo unspecified) the figure was -0.58% (inactive).
With `CCC1CCc2c(sc(NC(C)=O)c2C#N)C1` (stereo unspecified) the figure was -1.78% (inactive); with `O=C(NCc1cccs1)C1CCN(S(=O)(=O)c2ccccc2[N+](=O)[O-])CC1`, 1.45% (inactive).
The same measure for `CC(=O)c1cc(C#N)c(SCC(=O)C(C)(C)C)nc1C`: 27.1% (active); for `CCc1c(C)nc2cc(C)[nH]n2c1=O`: -1.41% (inactive); for `C[C@@H]1CN([C@@H](C)CO)C(=O)c2cccc(NC(=O)Nc3cccc4ccccc34)c2O[C@H]1CN(C)S(=O)(=O)c1ccccc1F`: -4.71% (inactive).
With `O=C(Nc1cccc(O)c1)c1ccc(C(=O)c2ccccc2)o1`, the activation is 15.9% (active).
For the molecule `Cc1nn(C(=O)c2ccoc2C)c(N)c1-c1ccccc1`, the activation is 12.5% (active).
The same measure for `CCOC(=O)N1CCN(C(=O)C[C@@H]2C(=O)N(CCc3ccc(Cl)cc3)C3=CCCC[C@]32C(=O)OCC)CC1`: -0.14% (inactive).
For the molecule `O=C1[C@@H](c2ccccc2)[C@@H](c2ccccc2)N1c1ccccc1`, the activation was -0.47% (inactive).
With `O=C(Nc1ccccc1C(=O)N1CCOCC1)c1ccc(Cl)cc1` the figure was -2.57% (inactive); with `CCOc1ccc(N(CC(=O)Nc2c(C)n(C)n(-c3ccccc3)c2=O)S(=O)(=O)c2ccc(Cl)s2)cc1`, 8.38% (inactive).
With `COc1ccc(C(=O)OCCN(C)C2CN(Cc3cn(Cc4cccc(C)c4)nn3)S(=O)(=O)C2)cc1OC` (stereo unspecified) the figure was 0.81% (inactive); with `N#Cc1c(-c2ccccc2)c(-c2ccccc2)n[nH]c1=O`, 0.04% (inactive); with `Cc1ccccc1NC(=O)Cn1nnc(-c2ccccc2F)n1`, -1.63% (inactive).
On to `O=C(c1ccc(C(F)(F)F)cc1)C1CCCN(C(=O)c2csnn2)C1` (stereo unspecified), for which the activation is -0.18% (inactive).
With `COc1cc(SC)ccc1C(=O)Nc1nc(C)cs1` the figure was -15.3% (inactive); with `Cc1ccc(-c2csc(-c3c[nH]c4ccccc34)n2)cc1`, 13.1% (active).
The same measure for `C=CCNc1nc(Nc2ccc(Cl)cc2)nc(OC)n1`: 2.81% (inactive); for `CC(C)CNc1cccc2c1S(=O)(=O)N[C@H](CC(C)C)CO2`: 3.06% (inactive).
Turning to `O=C(C(=O)N1CCC(CNC(=O)c2cccnc2Cl)CC1)c1cccs1`, the activation is 1.44% (inactive).
With `COc1ccc(C(=O)COC(=O)CN2C(=O)C3CC=CCC3C2=O)c(OC)c1` (stereo unspecified) the figure was -0.12% (inactive).
With `Cc1ccc(NC(=O)C(=O)NCc2ccco2)c(C)c1` the figure was 6.27% (inactive); with `COC(=O)C[C@@H]1C=C[C@@H](NC(=O)c2ccc3c(c2)OCO3)[C@@H](CO)O1`, -0.93% (inactive); with `CCOC(=O)c1ccc2c(c1)nc(SCC(=O)NC(C)C)n2CC`, -0.22% (inactive).
The same measure for `Nc1ccc2nn(-c3ccc(Cl)cc3)nc2c1`: 18.1% (active); for `COc1ccccc1C(=O)CSc1nnc(-c2ccccn2)n1-c1ccccc1`: -5.4% (inactive); for `COc1ccc(C(=O)C2CCCN(C(=O)c3cc(C)on3)C2)cc1F` (stereo unspecified): -1.33% (inactive).
In the case of `c1ccc(-c2c[nH]c(-c3ccccc3)c2)cc1`, the activation is 11.8% (active).
For `Cc1ccsc1C(=O)NC1CCCCC1C` (stereo unspecified), the activation was -0.72% (inactive).
With `c1cncc(CNc2ccnc(-c3ccc4c(c3)OCO4)n2)c1` the figure was 8.09% (inactive).
The same measure for `O=C(CSc1nc2sc3c(c2c(=O)n1-c1ccccc1)CCCC3)NN=Cc1ccc(OCc2ccccc2)cc1`: 4.38% (inactive); for `Cc1nonc1NC(=O)c1oc2ccccc2c1C`: 4.37% (inactive); for `CC(C)[C@@H](C)/C=C/[C@@H](C)[C@H]1CC[C@@H]2[C@]1(C)CCC1[C@]23C=C[C@]2(C[C@@H](O)CC[C@]12C)N(c1ccc([N+](=O)[O-])cn1)O3` (stereo partly specified): 0.26% (inactive).
The same measure for `COc1ccc(-c2csc(-c3cccs3)n2)cc1OC`: 14.5% (active); for `Nc1ccc2c(c1)C(O)c1ccc(Cl)cc1-2` (stereo unspecified): 2.17% (inactive).
With `COc1ccc(-n2c(SCC(=O)NC3CCCC3)nnc2-c2ccncc2)cc1`, the activation is -0.49% (inactive).
The same measure for `C/C(=N\Nc1ccc(Cl)nn1)c1ccccc1O`: 1.05% (inactive); for `Cn1c(NCc2cccnc2)nc2cc(-c3ccc(F)cc3)sc2c1=O`: 8.39% (inactive); for `O=C(NC(=O)c1ccccc1)Nc1ccccc1O`: 13.8% (active).
For the molecule `COc1ccc(OCC(=O)NN2Cc3ccccc3C2=N)cc1`, the activation was 1.16% (inactive).
For the molecule `Cc1noc(C)c1NC(=O)Nc1ccc2c(c1)C(=O)N([C@H](C)CO)C[C@H](C)[C@H](CN(C)Cc1ccncc1)OCCCC[C@@H](C)O2`, the activation was 2.01% (inactive).
The same measure for `Cc1ccc(NC(=O)c2ccco2)cc1`: 13.3% (active).
As to `CCN(CC)C(=O)CC[C@H]1CC[C@]2(CCCN(Cc3ccc(Cl)cc3)C2)O1`, the activation was -2.24% (inactive).
`COC(=O)C[C@@H]1CC[C@H]2[C@@H](COc3ccc(NS(=O)(=O)CC(F)(F)F)cc3C(=O)N2C)O1`: the activation was -0.04% (inactive).

The values are drawn from PubChem BioAssay AID687014 (The Scripps Research Institute Molecular Screening Center, 2013).
